Out of some 5,500 compounds screened, about 2,000 (36%) were called active. Inconclusive results (about 18%) are left out. No stated cut-off is given here; in the data, active means normalized growth mostly below about 0.91 (no sharp cut-off); inconclusive means no clear call, values can overlap the other calls; inactive means mostly above about 0.92. The list shows a part of the results.
Test: chemical genetic growth profiling, strain panel (AID 1159580);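 further: tested at 20 µM; growth read once vehicle control cultures reached saturation at 30 °C; 1 = growth at the plate median or of vehicle wells; lower values mean less growth of the strain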
Settings: growth OD

Measured: normalized growth

COc1cc(NS(=O)(=O)c2ccc(N)cc2)nc(OC)n1
inactive: S. cerevisiae deletion strains, locus YJR066W, strain TOR1, hits give low values 0.933 | S. cerevisiae deletion strains, locus YKL009W, strain mrt4, hits give low values 0.985 | S. cerevisiae deletion strains, locus YKL068W, hits give low values 0.984 | S. cerevisiae deletion strains, locus YKL085W, strain MDH1 (second series), hits give low values 0.991 | S. cerevisiae deletion strains, locus YKL085W, strain MDH1, hits give low values 0.991 | S. cerevisiae deletion strains, locus YKL160W, strain elf1, hits give low values 0.969 | S. cerevisiae deletion strains, locus YKL190W, strain CNB1, hits give low values 0.999 | S. cerevisiae deletion strains, locus YKR001C, strain vps1, hits give low values 1 | S. cerevisiae deletion strains, locus YKR026C, strain gcn3, hits give low values 0.973 | S. cerevisiae deletion strains, locus YKR091W, strain srl3, hits give low values 0.982 | S. cerevisiae deletion strains, locus YLL001W, strain dnm1, hits give low values 0.982 | S. cerevisiae deletion strains, locus YLL026W, hits give low values 0.992 | S. cerevisiae deletion strains, locus YLL041C, strain sdh2, hits give low values 0.992 | S. cerevisiae deletion strains, locus YLR027C, strain aat2, hits give low values 0.988 | S. cerevisiae deletion strains, locus YLR039C, strain RIC1, hits give low values 0.997 | S. cerevisiae deletion strains, locus YLR058C, strain SHM2, hits give low values 0.982 | S. cerevisiae deletion strains, locus YLR102C, strain apc9, hits give low values 0.985 | S. cerevisiae deletion strains, locus YLR113W, strain HOG1, hits give low values 0.961 | S. cerevisiae deletion strains, locus YLR221C, strain rsa3, hits give low values 0.986 | S. cerevisiae deletion strains, locus YLR258W, strain gsy2, hits give low values 0.979 | S. cerevisiae deletion strains, locus YLR262C, strain YPT6 (second series), hits give low values 0.952 | S. cerevisiae deletion strains, locus YLR262C, strain YPT6, hits give low values 0.97 | S. cerevisiae deletion strains, locus YLR268W, strain sec22, hits give low values 0.98 | S. cerevisiae deletion strains, locus YLR320W, strain mms22, hits give low values 0.972 | S. cerevisiae deletion strains, locus YLR330W, strain CHS5, hits give low values 0.984 | S. cerevisiae deletion strains, locus YLR342W, strain FKS1 (second series), hits give low values 0.95 | S. cerevisiae deletion strains, locus YLR342W, strain FKS1, hits give low values 0.986 | S. cerevisiae deletion strains, locus YLR357W, strain rsc2, hits give low values 0.921 | S. cerevisiae deletion strains, locus YLR370C, strain arc18, hits give low values 0.977 | S. cerevisiae deletion strains, locus YLR371W, strain rom2, hits give low values 0.982 | S. cerevisiae deletion strains, locus YLR384C, strain iki3, hits give low values 0.97 | S. cerevisiae deletion strains, locus YLR418C, strain cdc73, hits give low values 0.969 | S. cerevisiae deletion strains, locus YML016C, strain PPZ1, hits give low values 0.983 | S. cerevisiae deletion strains, locus YML032C, strain rad52, hits give low values 0.983 | S. cerevisiae deletion strains, locus YML120C, strain ndi1, hits give low values 0.972 | S. cerevisiae deletion strains, locus YML124C, strain tub3, hits give low values 0.988 | S. cerevisiae deletion strains, locus YMR058W, strain fet3, hits give low values 0.996 | S. cerevisiae deletion strains, locus YMR078C, strain ctf18, hits give low values 0.984 | S. cerevisiae deletion strains, locus YMR125W, strain sto1, hits give low values 0.978 | S. cerevisiae deletion strains, locus YMR129W, hits give low values 0.983 | S. cerevisiae deletion strains, locus YMR205C, strain PFK2, hits give low values 0.971 | S. cerevisiae deletion strains, locus YMR223W, strain ubp8, hits give low values 0.987 | S. cerevisiae deletion strains, locus YMR231W, strain pep5, hits give low values 0.982 | S. cerevisiae deletion strains, locus YMR307W, strain GAS1, hits give low values 0.933 | S. cerevisiae deletion strains, locus YNL067W, strain RPL9B, hits give low values 1.01 | S. cerevisiae deletion strains, locus YNL071W, strain lat1, hits give low values 0.975 | S. cerevisiae deletion strains, locus YNL153C, strain GIM3, hits give low values 1.04 | S. cerevisiae deletion strains, locus YNL183C, strain NPR1, hits give low values 0.943 | S. cerevisiae deletion strains, locus YNL209W, strain ssb2, hits give low values 0.97 | S. cerevisiae deletion strains, locus YNL233W, strain BNI4, hits give low values 1 | S. cerevisiae deletion strains, locus YNL248C, strain rpa49, hits give low values 0.969 | S. cerevisiae deletion strains, locus YNL250W, strain rad50, hits give low values 0.988 | S. cerevisiae deletion strains, locus YNL271C, strain bni1, hits give low values 0.978 | S. cerevisiae deletion strains, locus YNL298W, strain CLA4, hits give low values 0.962 | S. cerevisiae deletion strains, locus YNL307C, strain MCK1, hits give low values 0.981 | S. cerevisiae deletion strains, locus YNL322C, strain KRE1 (second series), hits give low values 0.976 | S. cerevisiae deletion strains, locus YNL322C, strain KRE1, hits give low values 0.996 | S. cerevisiae deletion strains, locus YNR049C, strain mso1, hits give low values 0.979 | S. cerevisiae deletion strains, locus YNR052C, strain pop2, hits give low values 0.986 | S. cerevisiae deletion strains, locus YOL006C, strain TOP1, hits give low values 1.05 | S. cerevisiae deletion strains, locus YOL012C, strain htz1 0.758 | S. cerevisiae deletion strains, locus YOL147C, strain pex11, hits give low values 0.978 | S. cerevisiae deletion strains, locus YOR001W, strain rrp6, hits give low values 0.988 | S. cerevisiae deletion strains, locus YOR061W, strain CKA2, hits give low values 0.977 | S. cerevisiae deletion strains, locus YOR069W, strain VPS5, hits give low values 0.985 | S. cerevisiae deletion strains, locus YOR070C, strain gyp1, hits give low values 0.981 | S. cerevisiae deletion strains, locus YOR080W, strain dia2, hits give low values 0.966 | S. cerevisiae deletion strains, locus YOR083W, strain WHI5, hits give low values 0.981 | S. cerevisiae deletion strains, locus YOR106W, strain vam3, hits give low values 0.977 | S. cerevisiae deletion strains, locus YOR136W, strain idh2, hits give low values 0.991 | S. cerevisiae deletion strains, locus YOR144C, strain elg1, hits give low values 0.992 | S. cerevisiae deletion strains, locus YOR184W, strain ser1, hits give low values 0.991 | S. cerevisiae deletion strains, locus YOR231W, strain MKK1, hits give low values 0.968 | S. cerevisiae deletion strains, locus YOR265W, strain rbl2, hits give low values 0.992 | S. cerevisiae deletion strains, locus YOR270C, strain vph1, hits give low values 0.965 | S. cerevisiae deletion strains, locus YOR290C, strain snf2, hits give low values 0.991 | S. cerevisiae deletion strains, locus YOR316C, strain cot1, hits give low values 0.988 | S. cerevisiae deletion strains, locus YPL051W, strain arl3, hits give low values 0.973 | S. cerevisiae deletion strains, locus YPL055C, strain LGE1, hits give low values 1.03 | S. cerevisiae deletion strains, locus YPL078C, strain atp4, hits give low values 0.965 | S. cerevisiae deletion strains, locus YPL106C, strain sse1, hits give low values 0.976 | S. cerevisiae deletion strains, locus YPL240C, strain hsp82, hits give low values 0.98 | S. cerevisiae deletion strains, locus YPL241C, strain CIN2, hits give low values 0.994 | S. cerevisiae deletion strains, locus YPL256C, strain CLN2, hits give low values 0.966 | S. cerevisiae deletion strains, locus YPR119W, strain clb2, hits give low values 0.989 | S. cerevisiae deletion strains, locus YPR141C, strain kar3, hits give low values 0.982 | S. cerevisiae deletion strains, locus YPR163C, strain tif3, hits give low values 0.973 | S. cerevisiae deletion strains, locus YPR167C, strain met16, hits give low values 0.986 | S. cerevisiae deletion strains, strain wtn01, hits give low values 0.981 | S. cerevisiae strains, strain wild type, hits give low values 0.991
